{"source": "PubChem BioAssay (Tox21)", "note": "Records with an inconclusive call do not appear. Where a call stands in place of a potency, no number is given. Activity calls are given as the source filed them. Calls come from the whole dose curve; as a rule, active = well fitted activation curve with a large enough effect in the repeat runs; inconclusive = weak or mixed curves; inactive = flat fitted curve, though single readings scatter. Potency is the fitted concentration of half-maximal effect.", "data": [{"assay": "A CellTox Green Cytotoxicity Assay to monitor cytotoxicity in HEK293 cells - 40 hour (AID 1224871); note: nearly all actives have a fitted effect of over 45% in size", "conditions": "CellTox Green fluorescence; series mostly up to 76.8 µM", "excerpt": "National Center for Advancing Translational Sciences [NCATS]\nNIH Chemical Genomics Center [NCGC]\nU.S. Environmental Protection Agency [EPA]\nNational Institutes of Environmental Health Sciences [NIEHS]\nNational Toxicology Program [NTP]\nCell-based models are critical for drug discovery. Determining the natural cytotoxic effects resulting from test compounds is an essential research activity. A CellTox Green Cytotoxicity Assay to monitor cytotoxicity in real time of continues cell culture during 40 hours of the compound treatment was used to screen Tox21 10K library compounds in Hek293 cells. CellTox Green Cytotoxicity Assay is a nonlytic, homogeneous, biofluorescent method to measure cytotoxicity in cell culture after experimental manipulation. The assay system uses a proprietary asymmetric cyanine dye that is excluded from viable cells but preferentially stains the dead cell's DNA. […] Viable cells produce no appreciable increases in fluorescence. Therefore, the fluorescence signal produced by the binding interaction with dead cell DNA is proportional to cytotoxicity.\nThe mixture of Hek293 cell suspension and reagents were dispensed at 600cells/6 ul/well in 1536-well tissue culture treated black solid bottom plates using a Multidrop dispenser. After the assay plates were incubated at a 37 C/5% CO2 incubator for 5 hours, 23 nL of compounds dissolved in DMSO, positive and negative controls was transferred to the assay plate by a pintool work station. The plates were incubated at 37 C for 40 hours. The fluorescence intensity were measured at 0h, 8h, 16h, 24h, 32h and 40h time points using ViewLux plate reader during compound treatment.", "values": [{"compound": "CN(C(=O)CN(CCO)CC(=O)N(C)C(C)(C)Cc1ccccc1)C(C)(C)Cc1ccccc1", "Potency": "23.9 µM (active)"}, {"compound": "CC(O)c1ccccc1", "note": "(stereo not given)", "Potency": "inactive"}, {"compound": "CN(C)CCN1C(=O)c2ccccc2N(C)c2ccccc21", "Potency": "inactive"}, {"compound": "O=C1Cc2cc(Cl)ccc2N1", "Potency": "inactive"}, {"compound": "C[C@H]1C[C@H](O)c2ccsc2S1(=O)=O", "Potency": "inactive"}, {"compound": "COc1ccccc1NC(=O)c1cc2ccccc2cc1O", "Potency": "inactive"}, {"compound": "COc1cc(Nc2c(C#N)cnc3cc(OCCCN4CCN(C)CC4)c(OC)cc23)c(Cl)cc1Cl", "Potency": "21.3 µM (active)"}, {"compound": "C[C@@H]1CC(=O)NN=C1c1ccc(NN=C(C#N)C#N)cc1", "Potency": "inactive"}, {"compound": "c1ccc2c(c1)CCc1ccccc1N2", "Potency": "49.2 µM (active)"}, {"compound": "CC(=O)c1ccc([N+](=O)[O-])cc1", "Potency": "inactive"}, {"compound": "OC[C@H]1O[C@@H](n2cnc3c(=S)nc[nH]c32)[C@H](O)[C@@H]1O", "Potency": "inactive"}, {"compound": "CCOC(=O)c1ccc(OCCN2C[C@H](O)[C@@H](O)[C@H](O)[C@H]2CO)cc1", "Potency": "inactive"}, {"compound": "Cc1ccco1", "Potency": "inactive"}, {"compound": "CC1(C)[C@@H](OC(=O)CCC(=O)O)CC[C@]2(C)[C@H]3C(=O)C=C4[C@@H]5C[C@@](C)(C(=O)O)CC[C@]5(C)CC[C@@]4(C)[C@]3(C)CC[C@@H]12", "Potency": "inactive"}, {"compound": "O=C1NCCN1CCO", "Potency": "inactive"}, {"compound": "C[C@H]1c2cccc(O)c2C(O)=C2C(=O)[C@]3(O)C(O)=C(C(N)=O)C(=O)[C@@H](N(C)C)[C@@H]3[C@@H](O)[C@@H]21", "Potency": "inactive"}, {"compound": "c1ccc2sc(SN(C3CCCCC3)C3CCCCC3)nc2c1", "Potency": "inactive"}, {"compound": "CC(C)C[C@H](NC(=O)[C@H](CCc1ccccc1)NC(=O)CN1CCOCC1)C(=O)N[C@@H](Cc1ccccc1)C(=O)N[C@@H](CC(C)C)C(=O)[C@@]1(C)CO1", "Potency": "0.0756 µM (active)"}, {"compound": "CCCCN(CCN(CCCC)C(=O)N1CCOCC1)C(=O)N1CCOCC1", "Potency": "inactive"}, {"compound": "O=C(/C=C/c1ccccc1)OCCc1ccccc1", "Potency": "inactive"}, {"compound": "CN1CCCN=C1COC(=O)C(O)(c1ccccc1)C1CCCCC1", "note": "(stereo not given)", "Potency": "inactive"}, {"compound": "CCOc1ccc(Cc2nccc3cc(OCC)c(OCC)cc23)cc1OCC", "Potency": "inactive"}, {"compound": "O=C1NC(=O)c2cc([N+](=O)[O-])ccc21", "Potency": "inactive"}, {"compound": "CC(C)=CCC1C(=O)N(c2ccccc2)N(c2ccccc2)C1=O", "Potency": "inactive"}, {"compound": "Oc1cccc(Nc2ccccc2)c1", "Potency": "inactive"}, {"compound": "COC(=O)CS", "Potency": "inactive"}, {"compound": "C=C/C(C)=C/C/C=C(\\C)CCC=C(C)C", "Potency": "inactive"}, {"compound": "Cc1ccc(Cl)c(Nc2ccccc2C(=O)O)c1Cl", "Potency": "inactive"}, {"compound": "Cc1[nH]cnc1CN1CCc2c(c3ccccc3n2C)C1=O", "Potency": "inactive"}, {"compound": "Clc1ccc(Nc2nnc(Cc3ccncc3)c3ccccc23)cc1", "Potency": "inactive"}, {"compound": "Cc1ccccc1N=C(N)Nc1ccccc1C", "Potency": "inactive"}, {"compound": "CCCCCC#CC(=O)OC", "Potency": "inactive"}, {"compound": "O=C(CCc1ccc(O)cc1)c1c(O)cc(O)cc1O", "Potency": "inactive"}, {"compound": "C[C@@H](CN(C)C)CN1c2ccccc2Sc2ccccc21", "Potency": "16.9 µM (active)"}, {"compound": "Nc1nc2ccc([N+](=O)[O-])cc2s1", "Potency": "inactive"}, {"compound": "CCCCCCCCC(CCCCCC)C(=O)O", "note": "(stereo not given)", "Potency": "inactive"}, {"compound": "CN1C(=O)N(c2ccccc2Br)Cc2cnc(Nc3ccc4c(c3)OCC(CO)O4)nc21", "note": "(stereo not given)", "Potency": "inactive"}, {"compound": "O[C@@H]1CO[C@H]2[C@@H]1OC[C@@H]2O", "Potency": "inactive"}, {"compound": "CCC1NC(=O)c2cc(S(N)(=O)=O)c(Cl)cc2N1", "note": "(stereo not given)", "Potency": "inactive"}, {"compound": "O=C1c2ccccc2C(=O)C1c1ccc(Br)cc1", "Potency": "inactive"}]}]}
